# Measured values as given in PubChem BioAssay.
# Active and inactive are the calls of the source. Unless noted, no rule for the calls is given here. Non-standard residues stand in square brackets, D forms with d. Residues, ends and D or L forms follow the SMILES beside them. Orn = NCCC[CH](N)C(=O)O
# Key:
# [1] = test system: Aerobactin synthetase IucA (Klebsiella pneumoniae); experiment: IucA aerobactin synthetase inhibitors, biochemical, Tocris library, absorbance (AID 1345561); settings: purified IucA enzyme assay, absorbance (OD) read-out; stronger effect = lower value;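 tested at 8 µM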;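 also: 100% = enzyme without compound and 0% = no enzyme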
# [2] = sensitizers of A549 cells to miR-34 induction, primary screen, imaging, A549 dox-inducible miR-34, nuclei and caspase counts (AID 1347080;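 active = compounds whose cell count with miR-34 switched on is under 0.7 times the count with it off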); settings: A549 miR-34 inducible, Hoechst nuclei count, 48 h
# [3] = viability rescue of complex I mutant cybrids, primary screen, cell-based, galactose medium, ATP luminescence (AID 1645843;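 active = z-score of at least 1.8 in each of two replicates, scored against plate mean and spread of sample wells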;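 also: positive z means more ATP and so rescue of galactose-driven cybrid death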); settings: complex I mutant cybrid cells, 72 h, stronger effect = higher value
# [4] = test system: Aerobactin synthetase IucA (Klebsiella pneumoniae hvKP1); experiment: Biochemical IucA enzyme inhibition primary screen of the Spectrum library (AID 1346200); settings: malachite green pyrophosphate, A620, at 8 µM, stronger effect = lower value;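 also: 100% = wells without compound and 0% = wells lacking enzyme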
smiles,measurement,setting,value
CN1[C@@H]2CC[C@H]1CC(OC(=O)N1Cc3ccccc3NC1=O)C2 (stereo not given in full),remaining activity,[1],119% (inactive)
same,fold change,"[2]; stronger effect = lower value, cell number ratio, induced over uninduced",0.979 (inactive)
same,fold change,[2]; measured here: relative caspase fold change +Dox/-Dox,1.11
same,cell count,"[2]; measured here: total cells with miR-34 induction, stronger effect = lower value",8310
same,cell count,[2]; measured here: total cells without miR-34 induction,8490
same,z-score,[3],0.365 (inactive)
COC(=O)C(C)c1ccc(C(=O)c2cccs2)cc1 (stereo not given),activity remaining,[4],103% (inactive)
CC[C@]12C=CCN3CC[C@@]4(c5ccc(OC)cc5N(C)C4[C@@](O)(C(=O)OC)[C@@H]1OC(C)=O)[C@@H]32 (stereo not given in full),activity remaining,[4],112% (inactive)
CC1CC(OC(=O)c2ccccc2O)CC(C)(C)C1 (stereo not given),activity remaining,[4],110% (inactive)
O=C(O)c1ccccc1OP(=O)(O)O,activity remaining,[4],116% (inactive)
CC(=O)O[C@H]1CC[C@@]2(C)C(CC[C@]3(C)C2CC=C2C4CC(C)(C)CC[C@]4(C)CC[C@]23C)C1(C)C (stereo not given in full),activity remaining,[4],102% (inactive)
CC(=O)Oc1cc(C)c2c(c1C=O)Oc1c(c(C)c(OC(C)=O)c3c1C(OC(C)=O)OC3=O)OC2=O (stereo not given),activity remaining,[4],106% (inactive)
Cc1cc(O)c(C)c(O)c1C(=O)O,activity remaining,[4],121% (inactive)
CC(=O)O[C@H]1C[C@@H](OC(C)=O)C(C)(C)C2CC(=O)[C@]3(C)C(CC[C@@]4(C)[C@H](C(=O)O)OC(=O)C5OC543)[C@]21C (stereo not given in full),activity remaining,[4],122% (inactive)
O=c1c(-c2ccc(O)cc2)coc2c(C3O[C@H](CO)[C@@H](O)[C@H](O)[C@H]3O)c(O)ccc12 (stereo not given in full),activity remaining,[4],105% (inactive)
C[C@H]1CC[C@@H](C(C)(C)O)CC2=C1CC[C@@H]2C,activity remaining,[4],102% (inactive)
CC(=O)O[C@@H]1CC2C(C)(C)C(=O)C3OC3[C@]2(C)C2CC[C@@]3(C)[C@H](c4ccoc4)OC(=O)C4OC43[C@@]21C (stereo not given in full),activity remaining,[4],101% (inactive)
CC(=O)c1cc2c(cc1O)OC(C)(C)C=C2,activity remaining,[4],96.6% (inactive)
COc1ccc2c(=O)c(CC(=O)O)coc2c1,activity remaining,[4],117% (inactive)
CC(C)CC1NC(=O)C(CCCN)NC(=O)C(C(C)C)NC(=O)C(Cc2ccc(O)cc2)NC(=O)C(CCC(=O)O)NC(=O)C(CC(=O)O)NC(=O)C(Cc2ccccc2)NC(=O)C(Cc2ccccc2)NC(=O)C2CCCN2C(=O)C(Cc2ccccc2)NC1=O (stereo not given) (cyclo(DEYV[Orn]LFPFF); configuration not given here),activity remaining,[4],113% (inactive)
CC(C(=O)O)[C@H]1CCC2C3CC=C4C[C@@H](O)CC[C@]4(C)C3CC[C@@]21C (stereo not given in full),activity remaining,[4],98.4% (inactive)
C/C=C(/C)C(=O)O[C@@H]1[C@H](OC(C)=O)[C@@]2(CO)C(CC1(C)C)C1=CCC3[C@@]4(C)CC[C@H](O[C@@H]5O[C@H](C(=O)O)[C@@H](O[C@@H]6O[C@H](CO)[C@@H](O)[C@H](O)[C@H]6O)[C@H](O)[C@H]5O[C@@H]5O[C@H](CO)[C@@H](O)[C@H](O)[C@H]5O)[C@](C)(CO)C4CC[C@@]3(C)[C@]1(C)C[C@H]2O (stereo not given in full),activity remaining,[4],119% (inactive)
CN(C)CC/C=C1/c2ccccc2COc2ccccc21,activity remaining,[4],99.3% (inactive)
C/C1=C\CCC(=O)C2CC(C)(C)C2CC1 (stereo not given),activity remaining,[4],105% (inactive)
COc1c2occc2cc2ccc(=O)oc12,activity remaining,[4],124% (inactive)
COc1ccc(-c2cc(=O)c3c(O)c(OC)c(OC)c(OC)c3o2)cc1,activity remaining,[4],93% (inactive)
C[C@@H]1CC2C3C[C@H](F)C4=CC(=O)C=C[C@]4(C)[C@@]3(F)[C@@H](O)C[C@]2(C)[C@@]1(O)C(=O)COC(=O)C(C)(C)C (stereo not given in full),activity remaining,[4],98.9% (inactive)
CC(C)=CCC[C@](C)(O)C1CC=C(C)CC1 (stereo not given in full),activity remaining,[4],118% (inactive)
COc1ccc2c(c1)OC1(O)COc3cc(OC)c(OC)cc3C1=C2 (stereo not given),activity remaining,[4],107% (inactive)
O=C(O)CCC(=O)Nc1ccc(S(=O)(=O)Nc2nccs2)cc1,activity remaining,[4],116% (inactive)
COc1cc(NS(=O)(=O)c2ccc(N)cc2)ncn1,activity remaining,[4],92.3% (inactive)
C[C@@H]1CCC2[C@](C)(CO)[C@@H](O)CC[C@]2(C)[C@@]12CC[C@@](CO)(CCO)O2 (stereo not given in full),activity remaining,[4],113% (inactive)
COc1cc2nc(N(C)CCCNC(=O)C3CCCO3)nc(N)c2cc1OC (stereo not given),activity remaining,[4],120% (inactive)
C#C[C@]1(O)CCC2C3CCC4=C(CCC(=O)C4)C3CC[C@@]21C (stereo not given in full),activity remaining,[4],109% (inactive)
C[C@H](CC(=O)C1OC1(C)C)[C@H]1C(=O)C[C@@]2(C)C3=CCC4C(C)(C)[C@@H](O[C@@H]5OC[C@@H](O)[C@H](O)[C@H]5O)CC[C@@]45C[C@@]35[C@@H](O)C[C@]12C (stereo not given in full),activity remaining,[4],91.8% (inactive)
CC(=O)Oc1cc(-c2coc3cc(OC(C)=O)c(OC(C)=O)c(OC(C)=O)c3c2=O)cc(OC(C)=O)c1OC(C)=O,activity remaining,[4],88.1% (inactive)
CC(=O)NC(C(=O)O)C(C)(C)SN=O (stereo not given),activity remaining,[4],97% (inactive)
CC(=O)OCC(OC(C)=O)C(OC(C)=O)C(OC(C)=O)C(OC(C)=O)C(COC(C)=O)OC(C)=O (stereo not given),activity remaining,[4],103% (inactive)
NC[C@@H]1O[C@H](O[C@@H]2[C@@H](CO)OC(O[C@@H]3[C@@H](O)[C@H](N)C[C@H](N)[C@H]3OC3O[C@H](CN)[C@@H](O)[C@H](O)[C@H]3N)[C@@H]2O)[C@H](N)[C@@H](O)[C@@H]1O (stereo not given in full),activity remaining,[4],99.1% (inactive)
C[C@]12CCC3c4ccc(O)cc4CCC3C1CCC2=O (stereo not given in full),activity remaining,[4],103% (inactive)
CC(C)CCCC(C)[C@H]1CCC2C3CC=C4CC(=O)CC[C@]4(C)C3CC[C@@]21C (stereo not given in full),activity remaining,[4],113% (inactive)
COc1ccc(CCN2CCC(Nc3nc4ccccc4n3Cc3ccc(F)cc3)CC2)cc1,activity remaining,[4],124% (inactive)
Oc1c(Cl)cc(Cl)cc1Sc1cc(Cl)cc(Cl)c1O,activity remaining,[4],118% (inactive)
NC(=O)NC(=O)Cc1ccccc1,activity remaining,[4],93% (inactive)
Cc1cc(NS(=O)(=O)c2ccc(N)cc2)no1,activity remaining,[4],110% (inactive)
C/C(=C\CO)CC[C@H](C)CCC[C@H](C)CCCC(C)C,activity remaining,[4],121% (inactive)
CO[C@@]12[C@@H]3NC3CN1C1=C(C(=O)C(N)=C(C)C1=O)[C@@H]2COC(N)=O (stereo not given in full),activity remaining,[4],95.4% (inactive)
CC[C@H]1OC(=O)[C@H](C)[C@@H](O[C@H]2C[C@@](C)(OC)[C@@H](O)[C@H](C)O2)[C@H](C)[C@@H](O[C@@H]2O[C@H](C)C[C@H](N(C)C)[C@H]2O)[C@](C)(O)C[C@@H](C)CN(C)[C@H](C)[C@@H](O)[C@]1(C)O,activity remaining,[4],104% (inactive)
Cc1cc(-n2c(=O)[nH]c(=O)n(C)c2=O)ccc1Oc1ccc(SC(F)(F)F)cc1,activity remaining,[4],109% (inactive)
N[C@H](Cc1ccccc1)C(=O)O,activity remaining,[4],122% (inactive)
CC(=O)OC1CCC2(C)C3CC(=O)C4(C)C(CC5OC6(CCC(C)CO6)[C@@H](C)C54)C3CC[C@H]2C1 (stereo not given in full),activity remaining,[4],102% (inactive)
CCCCCCCCCCCCC[N+](C)(C)Cc1ccccc1,activity remaining,[4],104% (inactive)
O=C(Oc1cccc2cccnc12)c1ccccc1,activity remaining,[4],92.9% (inactive)
COC1C(O)C(O)C(O)[C@@H](O)C1O (stereo not given in full),activity remaining,[4],106% (inactive)
Nc1cc(C(Cl)=C(Cl)Cl)c(S(N)(=O)=O)cc1S(N)(=O)=O,activity remaining,[4],104% (inactive)
CN1CCC(=C2c3ccccc3CCc3sccc32)CC1,activity remaining,[4],123% (inactive)
COc1c(OC)c2occc2c2oc(=O)ccc12,activity remaining,[4],122% (inactive)
CC(C)(C)CC(C)(C)c1ccc(O)c(Cc2ccc(Cl)cc2Cl)c1,activity remaining,[4],110% (inactive)
CC(C)CCCC(C)[C@H]1CCC2C3CC=C4C[C@@H](O)CC[C@]4(C)C3CC[C@@]21C (stereo not given in full),activity remaining,[4],117% (inactive)
CC1CCc2cc(F)cc3c(=O)c(C(=O)O)cn1c23 (stereo not given),activity remaining,[4],119% (inactive)
CC(=O)CC(c1ccccc1)c1c(O)c2ccccc2oc1=O (stereo not given),activity remaining,[4],118% (inactive)
CC(C)=CCC1=C(O)c2ccccc2C(=O)C1=O,activity remaining,[4],119% (inactive)
COc1cc(O)c(C(C)=O)c(OC)c1,activity remaining,[4],104% (inactive)
CC1(C)C=Cc2cc3ccc(=O)oc3cc2O1,activity remaining,[4],119% (inactive)
CC(=O)Oc1ccc(C(c2ccc(OC(C)=O)cc2)c2ccccn2)cc1,activity remaining,[4],82.7% (inactive)
S=c1nc[nH]c2nc[nH]c12,activity remaining,[4],120% (inactive)
C[N+](C)(C)CC(O)CC(=O)O (stereo not given),activity remaining,[4],99.1% (inactive)
COc1cc(S(C)=O)ccc1-c1nc2ncccc2[nH]1 (stereo not given),activity remaining,[4],108% (inactive)
C=C(C)C1(O)OC(=O)C=C1OC (stereo not given),activity remaining,[4],124% (inactive)
CC(=O)OC1CCC2(O)CC1(C)CCC1C2CC1(C)C (stereo not given),activity remaining,[4],107% (inactive)
O=c1cc(-c2ccccc2)oc2cccc(O)c12,activity remaining,[4],99.1% (inactive)
CCCCCCCC/C=C/CCCCCCCCOP(=O)([O-])OCC[N+](C)(C)C,activity remaining,[4],96.1% (inactive)
COc1ccc(/C=C/C(=O)c2cc(O)ccc2O)cc1,activity remaining,[4],87.4% (inactive)
O=C(O)CCCCC1SCC2NC(=O)NC21 (stereo not given),activity remaining,[4],121% (inactive)
CC(C)CCCC(C)N (stereo not given),activity remaining,[4],121% (inactive)
CC[C@H](C)C(=O)O[C@H]1C[C@@H](C)C=C2C=C[C@H](C)[C@H](CC[C@@H]3C[C@@H](O)CC(=O)O3)[C@H]21,activity remaining,[4],119% (inactive)
CC(=O)O[C@@H]1C[C@@]23C[C@@]24CC[C@H](O[C@@H]2OC[C@@H](O)[C@H](O)[C@H]2O)C(C)(C)C4CCC3[C@]2(C)C[C@@H]3OC4(C[C@@H](C)[C@@H]3[C@@]12C)O[C@H](O)[C@]1(C)O[C@H]41 (stereo not given in full),activity remaining,[4],87.7% (inactive)
CN[C@@H]1C(OC2[C@H](O[C@H]3[C@H](O)[C@@H](O)[C@H](N=C(N)N)[C@@H](O)[C@@H]3N=C(N)N)OC(C)[C@]2(O)CO)OC(CO)C(O)C1O (stereo not given in full),activity remaining,[4],111% (inactive)
CC(C)(C)NCC(O)COc1cccc2c1CCCC2=O (stereo not given),activity remaining,[4],91.1% (inactive)
CC(C)NCC(O)COc1ccc(CC(N)=O)cc1 (stereo not given),activity remaining,[4],117% (inactive)
CCCN(CCC)S(=O)(=O)c1ccc(C(=O)O)cc1,activity remaining,[4],93.6% (inactive)
O=C(Nc1ccc(C(=O)O)c(O)c1)c1ccccc1,activity remaining,[4],89.3% (inactive)
COC(=O)C[C@@H]1C2(C)C(=O)[C@@H](CC3=C4CC(=O)O[C@@H](c5ccoc5)[C@]4(C)CCC32)[C@H](OC(C)=O)C1(C)C (stereo not given in full),activity remaining,[4],112% (inactive)
COc1cc(C)c(C(=O)Oc2cc(C)c(C(=O)O)c(O)c2C)c(OC)c1C,activity remaining,[4],91.1% (inactive)
C=C(C)[C@@H]1CC[C@]2(CO)CC[C@]3(C)[C@H](CCC4[C@@]5(C)CC[C@H](O)C(C)(C)C5CC[C@]43C)C12 (stereo not given in full),activity remaining,[4],93.4% (inactive)
